# Experimental data published in the supplement of paper PMC8047044.
# Counter-ions that a name gives are not always drawn.
# Tested on: Neuro-2a
# Test: neurite formation score, plate-normalized to DMSO control mean 5.04 (score (0-8 scale)); higher = more or longer neurites
# Details: 1 µM
# Method: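 Neuro-2a mouse neuroblastoma cells in PLL-coated 96-well plates were pre-treated for 1 h in DMEM(+) with each kinase inhibitor at 1 µM, then switched to serum-free DMEM(-) with inhibitor to induce neurite outgrowth and fixed about 2-3 h later. Three blinded observers scored neurite formation from 0 (no neurites) to 8 (long neurites on almost all cells).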
row,SMILES,neurite formation score
1,CC(C)n1nc(-c2ccc3oc(N)nc3c2)c2c(N)ncnc21,3.96
2,CCn1cc(-c2ccnc3[nH]c(-c4cccc(CN(C)C)c4)cc23)c(-c2ccc(NC(=O)N(C)C)cc2)n1,4.69
3,CC[C@@H]1C(=O)N(C)c2cnc(Nc3ccc(C(=O)N[C@H]4CC[C@H](N5CCN(CC6CC6)CC5)CC4)cc3OC)nc2N1C(C)C [BI6727 (Volasertib)],5.29
4,NC(=O)Nc1cc(-c2cccc(F)c2)sc1C(=O)N[C@H]1CCCNC1,-0.431
5,c1cc(-c2cnn3cc(-c4ccc(N5CCNCC5)cc4)cnc23)c2cccnc2c1,4.88
6,O=C(/C=C/c1ccc(O)c(O)c1)c1ccc(O)cc1O [Butein],5.24
7,CNC(=O)Nc1ccc(-c2nc(N3CC4CCC(C3)O4)c3cnn(C4CCC5(CC4)OCCO5)c3n2)cc1,3.54
8,Cc1cc(N2CCOCC2)cc2[nH]c(-c3c(NC[C@@H](O)c4cccc(Cl)c4)cc[nH]c3=O)nc12,3.57
9,N#Cc1cccc(-c2c[nH]c3ncnc(N4CCOCC4)c23)c1,5.21
10,Cc1cc(Nc2cc(N3CCN(C)CC3)nc(/C=C/c3ccccc3)n2)n[nH]1 [ENMD-2076 L-(+)-Tartaric acid],3.8
11,Cc1ccc(NC(=O)c2ccc(CN3CCN(C)CC3)cc2)cc1Nc1nc(-c2cccnc2)cs1 [Masitinib (AB1010)],4.24
12,Cc1ccc(Nc2nccc(N(C)c3ccc4c(C)n(C)nc4c3)n2)cc1S(N)(=O)=O [Pazopanib Hydrochloride],3.57
13,Cc1ccc(-c2nn(C(C)(C)C)c3ncnc(N)c23)cc1,2.9
14,CCn1c(=O)c(-c2ccc(-c3cncs3)cc2Cl)cc2cnc(Nc3ccc(N4CCN(C)CC4)cc3)nc21,4.96
15,N#C/C(=C\c1ccc(O)c(O)c1)C(=O)NCc1ccccc1,4.02
16,CNCc1ccc(-c2cc(-c3nc(-c4ccc(S(=O)(=O)C(C)C)cc4)cnc3N)on2)cc1,1.29
17,COc1cc(C(=O)NC2CCN(C)CC2)ccc1Nc1ncc2c(n1)N(C1CCCC1)CC(F)(F)C(=O)N2C,4.29
18,Cc1ccc(NC(=O)c2ccc(CN3CCN(C)CC3)cc2)cc1Nc1nccc(-c2cccnc2)n1 [Imatinib Mesylate (STI571)],4.91
19,CCOC(=O)c1cnc2ccc(-c3cncc(NS(=O)(=O)c4ccccc4)c3)cn12,-0.457
20,NC(=O)c1cnc(N[C@@H]2CCCC[C@@H]2N)nc1Nc1cccc(-n2nccn2)c1,4.36

row,SMILES,neurite formation score
1,C=CC(=O)Nc1cccc(Sc2nc(Nc3ccc(N4CCN(C)CC4)cc3)ncc2Cl)c1,4.91
2,CN1CCN(c2ccc(OC(F)(F)F)c(Nc3ncc4c(n3)-c3c(c(C(N)=O)nn3CCO)CC4)c2)CC1,4.88
3,Nc1cccc(S(=O)(=O)N2CCCN(S(=O)(=O)c3ccc4c(c3)OCCO4)CC2)c1,4.14
4,FC(F)(F)c1ccc(CNc2ccc(Cc3c[nH]c4ncc(Cl)cc34)cn2)cn1 [Pexidartinib (PLX3397)],4.54
5,O=C(Cc1ccc(-c2ccc(OCCN3CCOCC3)cc2)cn1)NCc1ccccc1,-0.529
6,O=C1NC(=O)C(c2cnc3ccccn23)=C1c1cn2c3c(cc(F)cc13)CN(C(=O)N1CCCCC1)CC2,3.47
7,Cc1ccc(S(=O)(=O)Nc2nc3ccccc3nc2Nc2ccc3nsnc3c2)cc1,4.14
8,O=[N+]([O-])c1ccc(-c2nc(-c3ccc(F)cc3)c(-c3ccncc3)[nH]2)cc1,3.96
9,O=C1NC(=O)/C(=C/c2ccc3nccc(-c4ccncc4)c3c2)S1,4.14
10,CCC[C@H](NC(=O)/C(C#N)=C/c1cccc(Br)n1)c1ccccc1,1.24
11,CCCNC(=O)Nc1ccc(Oc2ncnc3cc(OC)c(OC)cc23)cc1Cl,5.57
12,Nc1cc(C(F)(F)F)c(-c2cc(N3CCOCC3)nc(N3CCOCC3)n2)cn1,5.24
13,Cc1cc(C(C)Nc2ccccc2)c2nc(N3CCOCC3)cc(=O)n2c1 (stereo not given),4.47
14,CNC(=O)c1c(F)cccc1Nc1nc(Nc2cc3c(cc2OC)CCN3C(=O)CN(C)C)nc2[nH]ccc12,4.96
15,N#CC1(c2ccc(NC(=O)c3cccnc3NCc3ccncc3)cc2)CCCC1 [Apatinib],4.54
16,Cc1cc(C)nc(NS(=O)(=O)c2ccc(NC(=S)NC(=O)COc3ccc(Br)cc3Cl)cc2)n1,3.9
17,CN1CCN(c2cccc(Nc3nc4c(-c5ccc(S(C)(=O)=O)cc5)cccn4n3)c2)CC1,4.69
18,O=C(/C=C/c1ccc2ccccc2n1)c1ccncc1,5.21
19,Cc1nc2c(-c3cnc(N)nc3)nc(N3CCOCC3)nc2n1C(C)C,4.02
20,Nc1ccc(C(=O)Nc2cccc(-c3nc(N4CCOCC4)c4oc5ncccc5c4n3)c2)cn1,4.54
